Source: PubChem BioAssay
Nrf2 inh: Nrf2 qHTS screen for inhibitors; A549 ARE-Fluc reporter, luciferase luminescence, 18-24 h; Potency, µM (titrated, usually from 46 µM), inactives show at the highest dose activity change, negative = inhibition, usual class: inhibitors; 2.1% of 360,000 active; further: on the % scale 0 is the no-effect control and ±100 the full control effect; nearly all actives have a fitted effect of over 60% in size
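Cells were seeded and rested 2 h, then exposed to compounds for 18-24 h. CellTiter-Fluor was read first as a viability measure. BugLite was added 15 min before the final luminescent read of ARE-luciferase activity in A549 cells.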
A549 tox: Nrf2 qHTS screen for inhibitors: counterscreen for cytotoxicity; 0.16% of 390,000 active; A549 ARE-Fluc cells, CellTiter-Fluor viability, 18-24 h; Potency, µM (doses to about 46 µM), inactives show at the top dose activity change, negative = cytotoxicity, most hits filed as inhibitors; AID 504648, 2011; further: on the % scale 0 is the no-effect control and ±100 the full control effect
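A549 ARE_Fluc cells in 5% FBS OPTI-MEM were exposed to compounds in concentration-response for 18-24 h at 37 deg C. Viability was read by CellTiter-Fluor fluorescence (Ex 405/Em 525) after 30 min, before the luciferase read.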
Nrf2 activator: qHTS of Nrf2 Activators | AREc32 ARE-luciferase reporter (MCF7-derived line), luminescence, 24 h | Potency, µM (titrated, usually from 46.1 µM), for inactives: at the highest dose activation, usual class: activators | 0.31% of 410,000 active; further: % of control where 0% means no effect; nearly all actives have a fitted effect of over 65% in size
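ARE-driven firefly luciferase activity in AREc32 cells measured after a 24 hr compound exposure at 37 deg C, using Steady-Glo reagent and a 30 min room-temperature hold.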
IDH1 R132H inh: qHTS for Inhibitors of mutant isocitrate dehydrogenase 1 (IDH1): qHTS; Isocitrate dehydrogenase [NADP] cytoplasmic (Homo sapiens), O75874; IDH1-R132H enzyme, NADPH consumption, diaphorase/resazurin fluorescence; Potency, µM (series often up to 76.6 µM), without a hit: at the highest dose activity change, negative = inhibition, most hits filed as inhibitors; 0.093% of 390,000 active; AID 602179, 2012; further: on the % scale 0 is the no-effect control and ±100 the full control effect; nearly all actives have a fitted effect of over 65% in size
Target sequence (O75874 whole entry R132H, stated change not applied): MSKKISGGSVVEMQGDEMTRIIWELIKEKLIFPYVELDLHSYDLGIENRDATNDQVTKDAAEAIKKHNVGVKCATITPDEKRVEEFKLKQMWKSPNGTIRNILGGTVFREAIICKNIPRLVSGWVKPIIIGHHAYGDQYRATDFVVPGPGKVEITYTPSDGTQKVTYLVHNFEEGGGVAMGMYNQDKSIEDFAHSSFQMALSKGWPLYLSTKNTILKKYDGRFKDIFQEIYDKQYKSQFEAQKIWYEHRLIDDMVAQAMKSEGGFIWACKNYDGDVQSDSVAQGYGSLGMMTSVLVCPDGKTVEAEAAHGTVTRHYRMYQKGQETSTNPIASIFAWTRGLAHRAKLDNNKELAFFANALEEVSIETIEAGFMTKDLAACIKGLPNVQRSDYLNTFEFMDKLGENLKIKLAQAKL
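IDH1-R132H (0.5 ug/mL dispensed) in pH 7.5 Tris buffer was preincubated 30 min with compound, then given a substrate mix of 0.016 mM NADPH and 2 mM alpha-KG for 80 min at room temperature; remaining NADPH was read by diaphorase/resazurin fluorescence.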
ELG1 DNA repair: qHTS screen for small molecules that inhibit ELG1-dependent DNA repair in human embryonic kidney (HEK293T) cells expressing luciferase-tagged ELG1; HEK293T ELG1-luciferase reporter, luminescence, 16 h; DNA damage induced by 5-fluorouridine; Potency, µM (top dose mostly 46.1 µM), for the others: at the highest dose activity change, negative = inhibition, most hits filed as inhibitors; 2.3% of 330,000 active; AID 504467, 2011; further: on the % scale 0 is the no-effect control and ±100 the full control effect; nearly all actives have a fitted effect of over 55% in size
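DMSO vehicle served as the neutral condition. Each well held 2,000 cells given 5-fluorouridine plus compound; after 16 hr at 37 °C/5% CO2, ONE-Glo was added and luciferase measured 30 min later.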
Starred values were filed as active, the others as inactive; ? = inconclusive; . = not tested or not shown; [ ] = another dose, or the depositor's remark. Rows were chosen to be rich in hits. Some 3.8% of all compounds tested hit in one or more screens of this group. The call rests on the fitted dose curve; in most records, active means well fitted curve in the direction sought with a large enough effect; inconclusive means small, poorly fitted or top-dose-only effect, or another doubt; inactive means no such curve, though single readings can be large; an effect the other way counts as inactive or inconclusive. Potency means the concentration at half of the fitted maximal effect.

SMILES	Nrf2 inh	A549 tox	Nrf2 activator	IDH1 R132H inh	ELG1 DNA repair
COc1ccc(C)cc1NC(=O)c1cccc(-c2ccc(OC(C)=O)cc2)c1	16µM*	-24%	4%	3%	-7%
Cc1cccc(OCC(=O)Nc2c(C(=O)N3CCN(c4ccccc4F)CC3)oc3ccccc23)c1	18µM*	?	-1%	-10%	.
C[C@@H](Nc1nc(Cl)nc2nc[nH]c12)c1ccccc1	?	4%	.	.	.
CCOCc1cc(CN2CCN(c3cccc(C(F)(F)F)c3)CC2)c(O)c2ncccc12	?	-2%	0%	-17%	.
Cc1cc(NS(=O)(=O)c2ccc3c(c2)CCC(=O)N3)ccc1Cl	?	-1%	.	.	.
O=S(=O)(NCCc1cn2ccccc2n1)c1ccc(-c2ccccc2)cc1	21µM*	-9%	0%	-13%	-3%
COC(=O)c1sc(S(=O)(=O)NCC(=O)O)c(C(=O)OC)c1C	0%	0%	0%	9%	3%
COc1cccc(/C=N/Nc2cc(-n3nc(C)cc3-c3ccccc3)ncn2)c1O	6%	-4%	-1%	4%	5.2µM*
CCc1ccc(S(=O)(=O)c2nnn3c2nc(Nc2ccc(F)cc2)c2cc(Cl)ccc23)cc1	9.2µM*	-19%	0%	-2%	.
N#CCCn1cc(/C=N/NC(N)=S)c(-c2ccc(-c3ccccc3)cc2)n1	?	-20%	6%	1%	26µM*
Cc1cc(N2O[C@]34C=C[C@]25C[C@@H](O)CC[C@]5(C)C3CC[C@]2(C)[C@@H]([C@H](C)/C=C/[C@H](C)C(C)C)CC[C@H]24)no1 (stereo not given in full)	10%	7%	0%	0%	?
COc1ccc(-c2nc3ccccc3s2)cc1O	?	-10%	?	3%	?
Cc1cc(NC(=O)c2ccccc2)n(-c2nc3ccccc3[nH]2)n1	?	-4%	0%	-3%	-9%
Cc1cc[n+](-c2ccccc2)c2ccccc12	?	-5%	0%	0%	10µM*
CCC(=O)N1CCc2cc(S(=O)(=O)CCC(=O)N3CCN(c4ccc(C(C)=O)cc4)CC3)ccc21	-10%	0%	0%	-11%	?
Cc1nc2ccc(NS(=O)(=O)c3ccc(Br)cc3)cc2s1	15µM*	0%	6%	4%	0%
CCOc1cc(CN2CCN(C(=O)c3cccc4ccccc34)CC2)ccc1OC	-11%	0%	1%	2%	15µM*
O=C(CSCC(=O)N1CCOCC1)Nc1nc(-c2ccccc2)cs1	?	4%	0%	19%	?
Cc1ccc(F)c(S(=O)(=O)NC(=O)C2(C)CCN2C(=O)CCc2ccccc2)c1 (stereo not given)	.	.	0%[9.22 µM]	.	.
CCCCCCC[C@@H](C/C=C/CCC(=O)N(C)C/C(=C/Cl)C/C(=C\C(=O)N1C[C@H](O)CC1=O)OC)OC	?	-9%	-3%	9%	?
Cc1cccc(-n2c(=O)c3ccccc3n(Cc3ccc(F)cc3)c2=O)c1	1%	-9%	1%	14%	.
CCN(CC)c1ccc(NC(=O)c2cnc3ccccn3c2=O)c(C)c1	2.9µM*	-19%	0%	6%	-3%
O=S(=O)(c1ccccc1)N1CCN(CC(O)COc2ccc3c(c2)CCC3)CC1 (stereo not given)	16µM*	-21%	0%	10%	-30%
COc1ccc(-c2csc3ncnc(N4CCN(C(=O)c5ccco5)CC4)c23)cc1	?	-13%	0%	11%	7.3µM*
COc1ccc(-c2cc(-c3ccccc3)nc(Cl)n2)cc1OC	?	1%	1%	-15%	18µM*
SMILES	Nrf2 inh	A549 tox	Nrf2 activator	IDH1 R132H inh	ELG1 DNA repair
OCC1(Cc2ccccc2)CCCN(Cc2ccc3c(c2)OCCO3)C1 (stereo not given)	-4%	-1%	0%	0%	-8%
Cc1onc(-c2ccccc2)c1C(=O)c1c[nH]c(C(=O)NCCCN2CCOCC2)c1	7%	14%	0%	3%	-1%
CCOc1ccc(NC(=O)c2cc3c(C)nc4ccccc4c3o2)cc1	-23%	-2%	-1%	0%	8.2µM*
CCCCS(=O)(=O)c1oc(-c2ccc(F)cc2)nc1S(=O)(=O)c1ccccc1	21µM*	?	?	14%	.
O=C(CSc1nc2ccccc2nc1SCC(=O)N1CCCCC1)N1CCCCC1	?	-20%	0%	-4%	16µM*
CCOC(=O)c1c(NC(=O)N/N=C/c2ccc(O)c(OC)c2)sc(C(C)=O)c1C	.	.	.	.	4.6µM*
Cc1cc(C)n2nc(-c3ccc(Br)cc3)cc2n1	?	26%	2.2µM*	2%	?
Cc1cc(C)cc(NC(=O)Cn2c(C(F)(F)F)nc3ccccc32)c1	-16%	1%	-1%	-1%	.
CCOC(=O)c1ccc(N2C(=O)c3n[nH]c(-c4ccco4)c3C2c2ccc(C(=O)OC)cc2)cc1 (stereo not given)	?	-20%	0%	8%	.
COc1ccc(C(=O)Nc2ccc(C3=NNC(=O)CC3C)cc2NC(=O)c2ccc(OC)cc2)cc1 (stereo not given)	-29%	-13%	3%	5%	16µM*
COc1ccc(CN(C)C(=O)c2ccc(OCC(=O)Nc3cccc(C(F)(F)F)c3)c(OC)c2)c(OC)c1	16µM*	-21%	4%	0%	?
COC(=O)[C@H](CC(C)C)NC(=O)CC[C@H]1O[C@@H](n2ccc(=O)[nH]c2=O)[C@H](O)[C@@H]1O	.	.	-1%	.	.
Clc1ccc(-n2cc(-c3ccc(Br)cc3)[n+]3c2CCCCC3)cc1	-13%	-5%	-1%	7%	?
COc1ccccc1-c1noc(CCCC(=O)Nc2cc(C)ccc2C)n1	2%	1%	4%	0%	.
Cc1cc(OCC(=O)Nc2cc(S(=O)(=O)N3CCOCC3)ccc2N2CCCC2)ccc1C(C)C	16µM*	-21%	-1%	4%	1%
COc1ccc(NCC(=O)Nc2cccc(S(=O)(=O)N3CCCC3)c2)cc1Cl	18µM*	-21%	1%	-9%	0%
